From PubChem BioAssay (Tox21)
Results filed as inconclusive are left out. Active and inactive are the calls of the source. Unless noted, calls come from the whole dose curve; as a rule, active = well fitted curve in the direction sought with a large enough effect in the repeat runs; inconclusive = weak or mixed curves; inactive = no such curve, though single readings can be large; an effect the other way counts as inactive or inconclusive.

Assays:
[1] = qHTS assay to identify small molecule agonists of the hypoxia (HIF-1) signaling pathway (AID 1224846; active = well fitted activation curve with a large enough effect in the signal ratio in the repeat runs, not every such curve was filed as active; the % refers to the signal ratio)
In short: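 HRE-bla ME-180 cells (beta-lactamase reporter under hypoxia response element) were plated at 2,000 cells/well in medium with 0.5% dialyzed FBS, rested 5 hrs, then given compounds in DMSO for 17 hrs at 37C, 5% CO2. Reporter induction was read with CCF4-AM FRET substrate.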

[2] = qHTS assay to identify small molecule agonists of H2AX - cell viability counter screen (AID 1224847; calls by dose curve; note: nearly all actives have a fitted effect of over 30% in size; note: potency is the fitted concentration of half-maximal effect; for activity change, negative = cytotoxicity: top concentration of the series differs between compounds)
In short: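 Read-out: CellTiter-Glo luminescence, 30 min RT. Cells: wild-type CHO-K1, 1000/well, 10% FBS, plated overnight at 37C. Treatment: 15 concentrations, 3 hr, 37C, 0.76% DMSO.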

[3] = qHTS RealTime-Glo MT Cell Viability Assay in HepG2 cells - 24 hour (AID 1224867); note: nearly all actives have a fitted effect of over 50% in size; note: potency is the fitted concentration of half-maximal effect
In short: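 Tox21 10K library screened in qHTS format on HepG2 cells carrying RealTime-Glo reagents. Compounds were added after a 5 h preincubation, and the luminescent signal from continuous culture was measured repeatedly during 40 h treatment.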

[4] = qHTS RealTime-Glo MT Cell Viability Assay in HEK293 cells - 32 hour (AID 1224868); note: nearly all actives have a fitted effect of over 50% in size; note: potency is the fitted concentration of half-maximal effect; for activity change, negative = cytotoxic: top concentration of the series differs between compounds
In short: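 Luminescence generated by NanoLuc from substrate produced by living HEK293 cells served as the viability signal. Each value reflects the reading at its stated time point during continuous 40 h compound exposure at 37 C.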

[5] = A CellTox Green Cytotoxicity Assay to monitor cytotoxicity in HEK293 cells - 0 hour (AID 1224869); note: nearly all actives have a fitted effect of over 50% in size
In short: (§1)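 HEK293 cells premixed with CellTox Green dye were seeded at 600 cells/well and left 5 h at 37 C/5% CO2 before pin transfer of 23 nL compound in DMSO. Fluorescence from dye bound to dead-cell DNA was read during 40 h treatment.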

[6] = qHTS RealTime-Glo MT Cell Viability Assay in HepG2 cells - 40 hour (AID 1224870); note: nearly all actives have a fitted effect of over 50% in size; note: potency is the fitted concentration of half-maximal effect
In short: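 HepG2 cells mixed with RealTime-Glo MT reagents (NanoLuc plus cell-permeant prosubstrate) were seeded at 600 cells/well, incubated 5 h at 37 C/5% CO2, then pinned with compounds in DMSO; nonlytic luminescence tracked viability during 40 h treatment.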

[7] = A CellTox Green Cytotoxicity Assay to monitor cytotoxicity in HEK293 cells - 40 hour (AID 1224871); note: nearly all actives have a fitted effect of over 45% in size
In short: as §1

[8] = qHTS assay to identify small molecule antagonists of the estrogen related receptor (ERR) signaling pathway from Tox21 library (AID 1224848); note: nearly all actives have a fitted effect of over 50% in size; note: potency is the fitted concentration of half-maximal effect
In short: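 Screening used an ERR reporter line supplied by NTP, exposed for 18 h at 37 C to library compounds delivered in DMSO. Signal was luciferase luminescence developed with ONE-Glo at room temperature for 30 min.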

[9] = qHTS assay to identify small molecule agonists of the estrogen related receptor (ERR) signaling pathway from Tox21 library (AID 1224849; calls by dose curve; note: nearly all actives have a fitted effect of over 15% in size); settings: ERR reporter cell line, ONE-Glo luciferase, 18 h; at 92.4 µM (top of the series) unless noted
In short: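 ERR reporter cell line (NTP) seeded, rested 6 h at 37 C/5% CO2, then pinned with Tox21 compounds in DMSO. After 18 h at 37 C, ONE-Glo luciferase luminescence was read following 30 min at room temperature.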

[10] = qHTS assay to identify small molecule agonists of H2AX (AID 1224845; active = well fitted activation curve with a large enough effect in the signal ratio in the repeat runs, not every such curve was filed as active; the % refers to the signal ratio)
In short: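 Wild-type CHO-K1 cells plated overnight, then exposed 3 hr at 37C to compounds at 15 concentrations (0.76% DMSO). Lysed, then HTRF anti-pH2AX(S139)-cryptate/anti-H2AX-d2 detection after 24 hr at room temperature; emissions 665 and 620 nm.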
% is set by controls: 0 for no effect and ±100 for the full control effect.

CC(C)C(=O)O
inactive: outcome [1] | Potency [2] | Potency [3] | Potency [4] | Potency [5] | Potency [6] | Potency [7]

Cn1c(=O)c2c(ncn2CC(=O)O)n(C)c1=O
inactive: outcome [1] | Potency [2] | Potency [3] | Potency [4] | Potency [5] | Potency [6] | Potency [7]

O=C(C(=O)c1ccccc1)c1ccccc1
inactive: outcome [1] | Potency [2] | Potency [8] | activity change, positive = activation [9] 5.83% | Potency [3] | Potency [4] | Potency [5] | Potency [6]

CCN(Cc1cccc(S(=O)(=O)O)c1)c1ccc(C(=C2C=CC(=[N+](CC)Cc3cccc(S(=O)(=O)[O-])c3)C=C2)c2ccccc2)cc1
inactive: outcome [1] | Potency [2] | Potency [8] | activity change, positive = activation [9] 1.85% [at 42.5 µM] | Potency [3] | Potency [4] | Potency [5] | Potency [6]

Oc1cc(O)c(Cl)cc1Cl
inactive: outcome [1] | Potency [2] | Potency [8] | activity change, positive = activation [9] -14.1% | Potency [3] | Potency [5] | Potency [6] | Potency [7]

CN(C)C(=O)Nc1ccc(Oc2ccc(Cl)cc2)cc1
inactive: outcome [1] | activity change, positive = activation [9] -44.7% | Potency [3] | Potency [5] | Potency [6] | Potency [7]
active: Potency [2] 89.8 µM | Potency [8] 13.7 µM | Potency [4] 38.9 µM

COCCOC
inactive: outcome [1] | Potency [2] | activity change, positive = activation [9] -69.9% | Potency [3] | Potency [5] | Potency [6]
active: Potency [8] 1.46 µM | Potency [4] 0.74 µM

CO[Si](C)(OC)OC
inactive: outcome [1] | Potency [2] | Potency [3] | Potency [4] | Potency [5] | Potency [6]

NC(=O)Nc1ccc(Cl)c(Cl)c1
inactive: outcome [1] | Potency [2] | Potency [8] | activity change, positive = activation [9] 4.97% | Potency [3] | Potency [5] | Potency [6] | Potency [7]

Cc1cc(C(=C2C=CC(=Nc3ccc(S(=O)(=O)O)cc3S(=O)(=O)O)C=C2)c2ccc(Nc3ccc(S(=O)(=O)O)cc3)cc2)ccc1N
inactive: outcome [1] | Potency [2] | Potency [3] | Potency [4] | Potency [5] | Potency [6] | Potency [7]

Cc1ccc(S)cc1
inactive: outcome [1] | Potency [2] | Potency [3] | Potency [4] | Potency [5] | Potency [6] | Potency [7]

COC(=O)c1cc(Cl)ccc1NS(=O)(=O)C(F)(F)F
inactive: outcome [1] | Potency [2] | Potency [8] | activity change, positive = activation [9] 6.47% [at 42.5 µM] | Potency [3] | Potency [4] | Potency [5] | Potency [6]

CC(=O)CC(c1ccc([N+](=O)[O-])cc1)c1c(O)c2ccccc2oc1=O (configuration not stated)
inactive: outcome [1] | Potency [2] | Potency [8] | activity change, positive = activation [9] -11.1% [at 42.5 µM] | Potency [3] | Potency [5] | Potency [6] | Potency [7]

O=C1OCCN1/N=C/c1ccc([N+](=O)[O-])o1
inactive: outcome [1] | Potency [2] | Potency [3] | Potency [4] | Potency [5] | Potency [6] | Potency [7]

COc1ccc(CCC(=O)c2c(O)cc(O[C@@H]3O[C@H](CO)[C@@H](O)[C@H](O)[C@H]3O[C@@H]3O[C@@H](C)[C@H](O)[C@@H](O)[C@H]3O)cc2O)cc1O
inactive: outcome [1] | Potency [2] | Potency [8] | activity change, positive = activation [9] 1.69% | Potency [3] | Potency [4] | Potency [5] | Potency [6] | Potency [7]

O=C(NCCCN1CCOCC1)c1ccc(Cl)cc1
inactive: outcome [1] | Potency [2] | Potency [8] | activity change, positive = activation [9] 11.6% [at 42.5 µM] | Potency [3] | Potency [4] | Potency [5] | Potency [6] | Potency [7]

Fc1ccccc1[C@@H](F)COC1CCC(Nc2ncnc3[nH]ncc23)CC1 (some centres not stated)
active: Potency [2] 101 µM | Potency [4] 21.9 µM
inactive: outcome [1] | Potency [3] | Potency [5] | Potency [6]

CC(C)CCCCCCOC(=O)CCCCC(=O)OCCCCCCC(C)C
inactive: outcome [1] | Potency [2] | Potency [3] | Potency [4] | Potency [5] | Potency [7]

CC(C)CCCC(=O)O
inactive: outcome [1] | Potency [2] | Potency [8] | activity change, positive = activation [9] 0.997% | Potency [3] | Potency [4] | Potency [5] | Potency [7]

COC(=O)Nc1nc2ccc(C(=O)c3cccs3)cc2[nH]1
inactive: outcome [1] | Potency [2] | Potency [8] | activity change, positive = activation [9] -4.13% [at 42.5 µM] | Potency [3] | Potency [5] | Potency [6]
active: Potency [4] 0.169 µM

Oc1ccc(Nc2ccccc2)cc1
active: Potency [8] 24.3 µM | Potency [4] 21.9 µM
inactive: outcome [1] | Potency [2] | activity change, positive = activation [9] -35.9% | Potency [5] | Potency [6]

CCc1c2c(nc3ccc(OC(=O)N4CCC(N5CCCCC5)CC4)cc13)-c1cc3c(c(=O)n1C2)COC(=O)[C@]3(O)CC
inactive: outcome [1] | Potency [2] | Potency [3] | Potency [5] | Potency [6] | Potency [7]
active: Potency [4] 2.68 µM

Nc1nccs1
inactive: outcome [1] | Potency [2] | Potency [3] | Potency [4] | Potency [5] | Potency [6]

CC1CN(c2cc3c(cc2F)c(=O)c(C(=O)O)cn3-c2ccc(F)cc2F)CCN1 (configuration not stated)
inactive: activation [1] 0.362% [at 7.01 µM] | activity change, negative = cytotoxicity [2] 1.23% [at 14 µM] | activity change, negative = cytotoxicity [3] 4.21% [at 6.97 µM] | activity change, negative = cytotoxic [4] 5.72% [at 6.97 µM] | cytotoxicity [5] -3.88% [at 6.97 µM] | activity change, negative = cytotoxic [6] 3.59% [at 6.97 µM] | cytotoxicity increase [7] -7.27% [at 6.97 µM]

CC(=O)Nc1ccccc1C
inactive: outcome [1] | Potency [2] | Potency [8] | activity change, positive = activation [9] -0.329% | Potency [3] | Potency [4] | Potency [5] | Potency [7]

CCC(C)=O
inactive: outcome [1] | Potency [2] | Potency [8] | Potency [3] | Potency [4] | Potency [5] | Potency [6] | Potency [7]

C=CCCCCCCCCCCCCCCCC
inactive: activation [1] 0.0723% [at 7.01 µM] | activity change, negative = cytotoxicity [2] 0.307% [at 14 µM] | activity, negative = inhibition [8] 6.89% [at 8.39 µM] | activity change, positive = activation [9] 3.59% [at 8.39 µM] | activity change, negative = cytotoxicity [3] 0.0094% [at 6.97 µM] | activity change, negative = cytotoxic [4] -11.9% [at 6.97 µM] | cytotoxicity [5] -3.01% [at 6.97 µM] | activity change, negative = cytotoxic [6] 26.4% [at 6.97 µM] | cytotoxicity increase [7] -6.74% [at 6.97 µM]

Nc1ccc(S(=O)(=O)O)c(N)c1
inactive: outcome [1] | Potency [2] | Potency [8] | activity change, positive = activation [9] 1.48% | Potency [3] | Potency [4] | Potency [5] | Potency [6] | Potency [7]

CO[C@H]1C=CO[C@@]2(C)Oc3c(C)c(O)c4c(O)c(c5c(c4c3C2=O)=NC2(CCN(CC(C)C)CC2)N=5)NC(=O)/C(C)=C\C=C/[C@H](C)[C@H](O)[C@@H](C)[C@@H](O)[C@@H](C)[C@H](OC(C)=O)[C@@H]1C
inactive: outcome [1] | activity change, positive = activation [9] -63.3% | Potency [5] | Potency [6] | Potency [7]
active: Potency [2] 98.6 µM | Potency [8] 30 µM

CC(COc1ccc(C(C)(C)C)cc1)OS(=O)OCCCl (configuration not stated)
active: Potency [8] 0.614 µM
inactive: outcome [1] | Potency [2] | activity change, positive = activation [9] -72.8% | Potency [3] | Potency [5] | Potency [7]

C/C(=N/NC(=O)c1ccncc1)C(=O)O
inactive: outcome [1] | Potency [2] | Potency [3] | Potency [4] | Potency [5] | Potency [6] | Potency [7]

CC1=C(C=O)C(C)(C)CCC1
inactive: outcome [1] | Potency [2] | Potency [3] | Potency [5] | Potency [6]

Cc1cc2nc3ccc(=[N+](C)C)cc-3sc2cc1N
active: Potency [2] 24.7 µM | Potency [8] 0.531 µM | Potency [3] 16.9 µM | Potency [4] 2.39 µM | Potency [6] 21.3 µM
inactive: outcome [1] | activity change, positive = activation [9] -65.1% [at 42.5 µM] | Potency [5] | Potency [7]

CCCCCCOC(=O)CCCCCCCC(=O)OCCCCCC
inactive: outcome [1] | Potency [2] | Potency [3] | Potency [4] | Potency [5] | Potency [6] | Potency [7]

Cc1oncc1C(=O)Nc1ccc(C(F)(F)F)cc1
inactive: Potency [10] | Potency [2] | Potency [5] | Potency [7]

CCC(C(=O)OCCOCCN(CC)CC)c1ccccc1 (configuration not stated)
inactive: outcome [1] | Potency [2] | Potency [3] | Potency [4] | Potency [5] | Potency [6] | Potency [7]

COc1ccccc1N=Nc1c(S(=O)(=O)O)cc2cc(S(=O)(=O)O)cc(NC(C)=O)c2c1O
active: Potency [2] 42.3 µM
inactive: outcome [1] | activity change, positive = activation [9] -27.5% | Potency [3] | Potency [5] | Potency [7]
